The panel holds about 83,000 compounds, 20% with a hit somewhere; the sample as a whole holds those more often.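 A percent growth of 40 corresponds to 60% growth inhibition; 0 means no net growth; -100 means all cells died. Active threshold: below 10.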 Values without a mark were called inactive. Active and inactive are the calls of the source.
Tests used:
Test in all cases: NCI-60 one-dose screen, 48 h (100 = growth as untreated, 0 = no growth, -100 = all killed)
Details in all cases: 10 µM unless noted
HT29 colon = test system: HT29 colon
SNB-75 CNS = test system: SNB-75 CNS
SNB-19 CNS = test system: SNB-19 CNS
U251 CNS = test system: U251 CNS
PC-3 prostate = test system: PC-3 prostate
SK-MEL-5 melanoma = test system: SK-MEL-5 melanoma
UACC-62 melanoma = test system: UACC-62 melanoma
LOX IMVI melanoma = test system: LOX IMVI melanoma
SK-MEL-28 melanoma = test system: SK-MEL-28 melanoma
SK-MEL-2 melanoma = test system: SK-MEL-2 melanoma
SN12C renal = test system: SN12C renal
UO-31 renal = test system: UO-31 renal
TK-10 renal = test system: TK-10 renal
ACHN renal = test system: ACHN renal
A498 renal = test system: A498 renal
CCRF-CEM leukemia = test system: CCRF-CEM leukemia
MOLT-4 leukemia = test system: MOLT-4 leukemia
SR leukemia = test system: SR leukemia
EKVX NSCLC = test system: EKVX NSCLC
CAKI-1 renal = test system: CAKI-1 renal

CCCCCCOc1ccc(/C=N/NC(N)=S)cc1
growth (HT29 colon): 38.7% | growth (SNB-75 CNS): 58.9% | growth (SNB-19 CNS): 80.1% | growth (U251 CNS): 58.4% | growth (PC-3 prostate): 49.4% | growth (SK-MEL-5 melanoma): 53.6% | growth (UACC-62 melanoma): 44.6% | growth (LOX IMVI melanoma): 55.6% | growth (SK-MEL-28 melanoma): 76.1% | growth (SK-MEL-2 melanoma): 69.6% | growth (SN12C renal): 22.2% | growth (UO-31 renal): 17.8% | growth (TK-10 renal): 54.3% | growth (ACHN renal): 61.6% | growth (A498 renal): 99.7% | growth (CCRF-CEM leukemia): 6.97% (active) | growth (MOLT-4 leukemia): 7.23% (active) | growth (SR leukemia): 69.5%

COc1ccc(/C(=C2\O[C@@H]([C@H](O)CO)[C@H]3OC(C)(C)O[C@@H]23)c2cc(OC)c(OC)c(OC)c2)cc1O
growth (HT29 colon): 111% | growth (SNB-75 CNS): 55.9% | growth (SNB-19 CNS): 76.8% | growth (U251 CNS): 90.6% | growth (PC-3 prostate): 51.8% | growth (SK-MEL-5 melanoma): 74.3% | growth (UACC-62 melanoma): 95.1% | growth (SK-MEL-2 melanoma): 77.5% | growth (EKVX NSCLC): 97% | growth (SN12C renal): 95.6% | growth (UO-31 renal): 90.1% | growth (TK-10 renal): 106% | growth (ACHN renal): 78.5% | growth (CAKI-1 renal): 105% | growth (CCRF-CEM leukemia): 95.3% | growth (MOLT-4 leukemia): 78.1% | growth (SR leukemia): -13% (active)

Cc1cc(C(=O)O)c(C)cc1C(=O)O
growth (HT29 colon): 103% | growth (SNB-75 CNS): 97% | growth (SNB-19 CNS): 107% | growth (U251 CNS): 109% | growth (PC-3 prostate): 92.3% | growth (SK-MEL-5 melanoma): 99.9% | growth (LOX IMVI melanoma): 103% | growth (SK-MEL-28 melanoma): 108% | growth (SK-MEL-2 melanoma): 104% | growth (EKVX NSCLC): 122% | growth (SN12C renal): 106% | growth (UO-31 renal): 73.5% | growth (TK-10 renal): 115% | growth (ACHN renal): 112% | growth (CAKI-1 renal): 102% | growth (A498 renal): 103% | growth (CCRF-CEM leukemia): 101% | growth (MOLT-4 leukemia): 87.7% | growth (SR leukemia): 105%

COC(=O)[C@]12CC[C@@H](C)[C@H](C)[C@@H]1C1=CC[C@@H]3[C@@]4(C)C[C@@H](OC(=O)c5ccco5)[C@H](O)[C@@](C)(CO)[C@@H]4[C@H](O)C[C@@]3(C)[C@]1(C)CC2
growth (HT29 colon): -92.8% (active) | growth (SNB-75 CNS): -84.4% (active) | growth (SNB-19 CNS): -71% (active) | growth (U251 CNS): -85.2% (active) | growth (PC-3 prostate): -100% (active) | growth (SK-MEL-5 melanoma): -99.9% (active) | growth (LOX IMVI melanoma): -99.4% (active) | growth (SK-MEL-28 melanoma): -84.6% (active) | growth (SK-MEL-2 melanoma): -77.7% (active) | growth (EKVX NSCLC): -91.9% (active) | growth (SN12C renal): -77.2% (active) | growth (UO-31 renal): -89.6% (active) | growth (TK-10 renal): -87.9% (active) | growth (ACHN renal): -95% (active) | growth (CAKI-1 renal): -98.3% (active) | growth (A498 renal): -94.5% (active) | growth (CCRF-CEM leukemia): -87.3% (active) | growth (MOLT-4 leukemia): -75.5% (active) | growth (SR leukemia): -91% (active)

O=C(Nc1ccc(OCc2nnc(-c3ccccc3)o2)c(F)c1)Nc1ccc(Cl)c(C(F)(F)F)c1
growth (HT29 colon): 9.92% (active) | growth (SNB-75 CNS): 40.2% | growth (SNB-19 CNS): 29.9% | growth (U251 CNS): 7.14% (active) | growth (PC-3 prostate): -16.2% (active) | growth (SK-MEL-5 melanoma): 4.6% (active) | growth (UACC-62 melanoma): 27.4% | growth (LOX IMVI melanoma): 7.41% (active) | growth (SK-MEL-2 melanoma): 16.2% | growth (SN12C renal): 16.1% | growth (UO-31 renal): -19% (active) | growth (TK-10 renal): 33.7% | growth (ACHN renal): 9.47% (active) | growth (CAKI-1 renal): 16.4% | growth (A498 renal): 18% | growth (CCRF-CEM leukemia): 18.9% | growth (MOLT-4 leukemia): 13.7% | growth (SR leukemia): 0.0728% (active)

Nc1ccc(S(=O)(=O)Nc2ncccn2)cc1
growth (HT29 colon): 105% | growth (SNB-75 CNS): 102% | growth (SNB-19 CNS): 105% | growth (U251 CNS): 106% | growth (PC-3 prostate): 97.7% | growth (SK-MEL-5 melanoma): 108% | growth (LOX IMVI melanoma): 102% | growth (SK-MEL-28 melanoma): 118% | growth (SK-MEL-2 melanoma): 106% | growth (EKVX NSCLC): 103% | growth (SN12C renal): 103% | growth (UO-31 renal): 94.5% | growth (TK-10 renal): 114% | growth (ACHN renal): 98.6% | growth (CAKI-1 renal): 103% | growth (A498 renal): 113% | growth (CCRF-CEM leukemia): 101% | growth (MOLT-4 leukemia): 106% | growth (SR leukemia): 103%

Cc1ccc(C(O)C2=CC(=O)c3ccccc3C2=O)cc1 (stereo unspecified)
growth (HT29 colon): 107% | growth (SNB-75 CNS): 92.3% | growth (SNB-19 CNS): 102% | growth (U251 CNS): 96% | growth (PC-3 prostate): 89.4% | growth (SK-MEL-5 melanoma): 97.7% | growth (UACC-62 melanoma): 90.5% | growth (SK-MEL-28 melanoma): 112% | growth (SK-MEL-2 melanoma): 116% | growth (EKVX NSCLC): 91.2% | growth (SN12C renal): 94.9% | growth (UO-31 renal): 73.2% | growth (TK-10 renal): 118% | growth (ACHN renal): 86.7% | growth (CAKI-1 renal): 100% | growth (A498 renal): 95.9% | growth (MOLT-4 leukemia): 94.7% | growth (SR leukemia): 90%

Oc1ccc(Cc2ccc(O)c(C3CC(c4ccc(Cl)cc4)=NN3)c2)cc1C1CC(c2ccc(Cl)cc2)=NN1 (stereo unspecified)
growth (HT29 colon): 51% | growth (SNB-75 CNS): 36.1% | growth (SNB-19 CNS): 29.4% | growth (U251 CNS): 12.7% | growth (PC-3 prostate): 23.8% | growth (SK-MEL-5 melanoma): 24.4% | growth (UACC-62 melanoma): 36.3% | growth (SK-MEL-28 melanoma): 57.7% | growth (SK-MEL-2 melanoma): -10.8% (active) | growth (EKVX NSCLC): -6.4% (active) | growth (SN12C renal): 24.9% | growth (UO-31 renal): -22.4% (active) | growth (TK-10 renal): 21% | growth (ACHN renal): 16.5% | growth (CAKI-1 renal): -49.4% (active) | growth (A498 renal): 33.8% | growth (CCRF-CEM leukemia): 8.95% (active) | growth (MOLT-4 leukemia): -5.34% (active) | growth (SR leukemia): 3.43% (active)

O=C(Nc1ccccc1Cl)c1cnc2ccc(C3CCNCC3)cn12
growth (HT29 colon): 18% | growth (SNB-75 CNS): -6.82% (active) | growth (SNB-19 CNS): 84.6% | growth (U251 CNS): 88.4% | growth (PC-3 prostate): 72.1% | growth (SK-MEL-5 melanoma): 90.6% | growth (UACC-62 melanoma): 93.6% | growth (SK-MEL-28 melanoma): 102% | growth (SK-MEL-2 melanoma): 92.4% | growth (EKVX NSCLC): 38.5% | growth (SN12C renal): 58.8% | growth (UO-31 renal): -9.91% (active) | growth (TK-10 renal): -13.2% (active) | growth (ACHN renal): 12.7% | growth (CAKI-1 renal): -40.1% (active) | growth (A498 renal): 36.6% | growth (CCRF-CEM leukemia): 112% | growth (MOLT-4 leukemia): 62.5% | growth (SR leukemia): 93%
